Assay outcomes from PubChem.
USP2a inh – blocks human ubiquitin-specific protease USP2a. O75604. USP2 core, Ub-CHOP2 coupled fluorogenic reporter, 485/531. Potency, µM (titrated, usually from 38.3 µM), inactives show at the top dose activity change, negative = inhibition, hits mostly inhibitors. 330,000 tested, 0.01% active. AID 463254;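 note: potency is the fitted concentration of half-maximal effect; plate controls were DMSO wells for no effect and full inhibition by NEM control for full effect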
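Deubiquitinase activity read as fluorescence (485/531 nm) after Ub-CHOP2 cleavage activates the enterokinase reporter on its substrate; USP2 core 10nM, Ub-CHOP2 and substrate 25nM each, 30min compound preincubation then 60min RT; data normalized to NEM, curves fitted.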
D1 potentiator – potentiators of human D1 dopamine receptor; AID 504651; 360,000 tested, 0.036% active; P21728; HEK293 TREx D1 cells, calcium flux, dopamine EC20 potentiation; potentiation, % at 10 µM; in the data active = potentiation above about 30%; note: 0% is about no effect
Target sequence (P21728 whole entry, looked up): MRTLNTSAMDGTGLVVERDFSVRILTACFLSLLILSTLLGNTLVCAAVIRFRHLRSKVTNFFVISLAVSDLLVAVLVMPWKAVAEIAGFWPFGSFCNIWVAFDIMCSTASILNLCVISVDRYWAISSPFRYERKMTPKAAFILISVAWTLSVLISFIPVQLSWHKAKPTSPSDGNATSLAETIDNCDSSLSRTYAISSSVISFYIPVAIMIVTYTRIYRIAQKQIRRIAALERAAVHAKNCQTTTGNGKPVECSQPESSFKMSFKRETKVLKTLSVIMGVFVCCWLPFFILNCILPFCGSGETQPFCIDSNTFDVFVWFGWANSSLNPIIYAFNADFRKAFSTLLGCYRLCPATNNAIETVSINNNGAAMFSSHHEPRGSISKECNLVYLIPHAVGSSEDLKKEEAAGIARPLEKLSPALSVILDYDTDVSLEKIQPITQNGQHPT
D1 antagonist – human D1 dopamine receptor antagonism | HEK293 TREx D1 cells, calcium flux, dopamine EC80; active compounds read low | activity change, negative = inhibition, % at 10 µM | 360,000 tested, 3.2% active | AID 504652 | P21728; in the data active = activity change below about -30%; note: % is set by controls: 0 for no effect and ±100 for the full control effect
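Inducible Hek293 Trex D1 cells (tetracycline, overnight, 30 C). Calcium dye 30–90 min RT. Antagonist mode: EC80 dopamine added after 180 s compound read.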
Eya2 phos inh – blocks the phosphatase activity of human Eya2; O00167; recombinant Eya2, OMFP fluorescence dephosphorylation (OMFP is methylfluorescein phosphate); Potency, µM (highest dose often 76.9 µM), for inactives: at the highest dose activity, negative = inhibition, hits mostly inhibitors; 330,000 tested, 0.006% active; AID 488837; note: potency is the fitted concentration of half-maximal effect; % is set by controls: 0 for no effect and ±100 for the full control effect
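Eya2 protein (added as 0.2 uM solution) was preincubated with compound for 10 min at ambient temperature in 50 mM HEPES pH 7.5, 50 mM NaCl, 5 uM MgCl2, 0.05% BSA, 1 mM DTT. OMFP (added at 50 uM) then reacted 10 min; fluorescence read at 485/525 nm.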
D1 ag – agonists of human D1 dopamine receptor; P21728; HEK293 T-REx D1 cells, calcium flux, agonist mode; activation, % at 2 µM; 360,000 tested, 1% active; AID 504660; in the data active = activation above about 30%; note: 0% is about no effect
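Inducible HEK293 T-REx D1 cells, force-coupled to calcium signalling, were plated at 4000 cells/well with tetracycline and held overnight at 30 C. After no-wash calcium dye loading, compound-evoked calcium rise over 180 s flagged agonists.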
GALK inh – inhibitors of human galactokinase; Purified GALK, Kinase-Glo residual ATP luminescence; Potency, µM (highest dose often 57.5 µM), without a hit: at the top dose activity change, negative = inhibition, usual class: inhibitors; 270,000 tested, 0.007% active; AID 1868; note: potency is the fitted concentration of half-maximal effect; % is set by controls: 0 for no effect and ±100 for the full control effect
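Compounds were pin-transferred into ATP buffer (35 uM final), then GALK plus galactose (5 nM, 100 uM final) was added. After 1 h at room temperature, Kinase-Glo Plus was added and luminescence read after 10 min.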
* = called active by the depositor; . = no result given. Hits are enriched below; roughly 3.9% of the tested compounds scored in any of these assays. Unless noted, calls come from the whole dose curve; as a rule, active = well fitted inhibition curve with a large enough effect; inconclusive = small, poorly fitted or top-dose-only effect, or effect the other way; inactive = flat fitted curve, though single readings scatter.

SMILES | USP2a inh | D1 potentiator | D1 antagonist | Eya2 phos inh | D1 ag | GALK inh
CCOc1ccc(CNS(=O)(=O)c2ccc3[nH]c4c(c3c2)CCCC4)cc1OC | . | -3 | -11 | . | 3 | .
COc1ccc(/C=C/C(=O)OCC(=O)c2ccc(S(=O)(=O)N3CCCCC3)cc2)cc1OC | 0% | -7 | -55* | -15% | 5 | .
COc1ccc(C(=O)ON=C2CCN(c3ccc([N+](=O)[O-])cc3)CC2)cc1 | -8% | 8 | -2 | 1% | 15 | 0%
COc1ccc(Cn2c(SCc3ccc(C(=O)NC4CCCCC4)cc3)nc3ccncc32)cc1 | . | -4 | -8 | . | 12 | .
Cn1nc(C(F)(F)F)c2cc(C(=O)Nc3ccc(C(F)(F)F)cc3)sc21 | 0% | -7 | -45* | 7% | 21 | .
Cc1ccc(NC(=O)OC(C)CNC(=O)Oc2cccc(C)c2)cc1 (configuration not stated) | -5% | -6 | -32* | -16% | 3 | 1%
COc1ccc(CCNC(=O)Cn2nc(C)n3c(cc4cc(F)ccc43)c2=O)cc1OC | . | -4 | -14 | . | 2 | .
COc1ccccc1CNC(=O)CN1C(=O)CCc2cc(S(=O)(=O)N3CCOCC3)ccc21 | . | 0 | 4 | . | 2 | .
Cc1cc(=O)oc2cc(OCc3ccc(C(=O)N4CCN(c5ccc([N+](=O)[O-])cc5)CC4)cc3)ccc12 | -1% | -4 | -16 | -3% | 3 | .
COc1ccc(Cl)cc1Nc1ncnc2c1c(-c1ccccc1)cn2-c1ccccc1 | . | -2 | -58* | . | -1 | .
Oc1ccc(Br)cc1/C=N/n1c(C2CCCCC2)n[nH]c1=S | -17% | 3 | -8 | -12% | 37* | -1%
C=CCOC(=O)C1=C(C)NC(C)=C(C(=O)OCC=C)C1c1ccco1 | 2% | -15 | -30* | -24% | 3 | 4%
O=C(Cn1ncc2c3ccccc3n(Cc3ccc(F)cc3)c2c1=O)NCCCN1CCCCC1 | . | -2 | -1 | . | 0 | .
Nc1nonc1-n1nnc(C(=O)N/N=C/c2ccco2)c1-c1ccccc1 | 2% | 6 | 6 | 0% | 5 | -2%
CCN1CCN(c2ncc3c(n2)CCN(Cc2ccc(OC(C)C)cc2)C3)CC1 | . | -1 | -40* | . | 1 | .
COc1ccc2c3c(cccc13)C(=O)N(O)C2=O | 1% | 2 | 18 | 10% | 2 | 1%
Cc1ccc(S(=O)(=O)c2cn(Cc3ccccc3)c3cc(N4CCOCC4)c(F)cc3c2=O)cc1 | . | -2 | 9 | . | -2 | .
CCOC(=O)c1c(C)n(-c2ccccc2)c2ccc(OC(=O)c3ccccc3NC(=O)C(C)(C)C)cc12 | . | 0 | 12 | . | -2 | .
CCOCCCNC(=O)C1CCC(CNS(=O)(=O)c2ccc(NC(C)=O)cc2)CC1 (configuration not stated) | . | 0 | -1 | . | 1 | .
C#CCOCCOCCOCCNc1nc(N2CCN(C(=O)CCCCCCCCCCNC(=O)Cn3cc(C[C@@H](C)O)nn3)CC2)nc(N2CCN(C(=O)CCCCCCCCCCNC(=O)[C@@H](CCC(=O)O)n3cc(CCCCCN)nn3)CC2)n1 | 0% | -1 | 5 | -22% | 32* | .
Cc1c(NC(=O)Nc2cccc(C(F)(F)F)c2)sc2nc3n(c(=O)c12)CCC(C)CC3 (configuration not stated) | . | -5 | -10 | . | 0 | .
O=C(Nc1ccc(O)c(-c2nc3ccccc3o2)c1)c1sc2ccccc2c1Cl | . | 0 | -30* | . | 0 | .
CCOC(=O)c1ccc(NC(=O)Cn2nc(SC)c(S(=O)(=O)c3ccc(Cl)cc3)c2N)cc1 | . | 0 | 5 | . | 15 | .
O=C(CSc1nnnn1-c1cccc2c1CCCC2)N1CCOCC1 | 8% | 5 | -8 | 13% | 70* | 3%
Cc1cccc(NC(=S)NNC(=O)c2ccccc2OC(F)F)c1 | 1% | -4 | -40* | 4% | 5 | 0%
SMILES | USP2a inh | D1 potentiator | D1 antagonist | Eya2 phos inh | D1 ag | GALK inh
CCOC(=O)c1cccc(NC(=O)CC2C(=O)N(c3ccc(Cl)cc3)C(=O)N2C2CCCC2)c1 (configuration not stated) | . | -2 | -3 | . | 13 | .
O=S(=O)(NCCC1=CCCCC1)c1ccc(Br)cc1 | -1% | -11 | -30* | -2% | 2 | -3%
N#Cc1c(Cl)cccc1Oc1ccc([S+](=O)([O-])N2CCN([S+](=O)([O-])c3c(F)cccc3F)CC2)cc1 | . | -5 | -16 | . | 1 | .
CC(OC(=O)c1ccc2ccccc2c1)C(=O)N(C)Cc1ccccc1 (configuration not stated) | 3% | -1 | -24 | 16% | 3 | .
COc1ccc(-c2nc(S(=O)(=O)c3ccc(Cl)cc3)c(N3CCCCCC3)o2)cc1 | . | -3 | 15 | . | -1 | .
CC(N)=Nc1ccc([N+](=O)[O-])cc1 | 0% | 2 | -1 | 2% | 4 | 2%
CSc1ccc(CNC(=O)CCc2c(C)nn(-c3ccc(N4CCCC4)nn3)c2C)cc1 | . | 7 | 8 | . | -1 | .
COC(=O)c1cccc(CN2C(=O)SC(Nc3ccc(Br)cc3)C2=O)c1 (configuration not stated) | . | -2 | -12 | . | -1 | .
Cc1ccc(-n2cc(CNCCCn3cccn3)c(-c3cccc(C)c3)n2)cc1 | 0% | -15 | -41* | 14% | 44* | 3%
COc1ccccc1N1CCN(C(=O)c2cc(-c3ccc(F)cc3)on2)CC1 | -1% | 1 | 2 | 14% | 3 | -4%
CC(C)C(NC(=O)c1ccccc1F)C(=O)OCC(=O)c1ccc(F)cc1 (configuration not stated) | 0% | -13 | -32* | 5% | 5 | -2%
Cc1cc(N2CCN(C)CC2)nc2ccc(NC(=O)c3cccnc3Cl)cc12 | 5% | 30* | 2 | 13% | 2 | -1%
COc1ccc(S(=O)(=O)N2CCC(N3CCCCC3)CC2)cc1 | 2% | 3 | -1 | 14% | 2 | 0%
Cc1ccc(C)c(CSC2=NC(C)(C)Nc3ccccc32)c1 | . | -10 | -83* | . | 0 | .
Cc1ccccc1C(=O)NNC(=S)NC(=O)c1ccccc1 | 0% | -1 | -37* | 7% | 279* | 2%
CCc1nc2nc(C)cc(Nc3cc(Cl)ccc3C)n2n1 | . | -1 | 13 | . | 0 | .
CC(Oc1ccccc1)C(=O)Nc1ccc(S(=O)(=O)N2CCCC2)cc1 (configuration not stated) | -1% | 0 | 0 | -21% | 23 | -2%
CC(C)Cc1nc(SCC(=O)NCC2CCCO2)c2c(=O)n(C)c(=O)n(C)c2n1 (configuration not stated) | 2% | -14 | -92* | 2% | 3 | 1%
CCC(C)(C)c1ccc(OCCCC[n+]2cccc(C)c2)c(C(C)(C)CC)c1 | -1% | -7 | -15 | -15% | 169* | 0%
O=C(Nc1ccc2oc(-c3ccc4ccccc4c3)nc2c1)c1cc(Cl)ccc1Cl | . | 1 | 11 | . | 3 | .
Cc1ccc(C)c(N2CCN(C(=O)C3CCN(Cc4nc(-c5cccc(Cl)c5)oc4C)CC3)CC2)c1 | . | -3 | 0 | . | 7 | .
CCOC(=O)C1=C(CN2CCN(c3cc(C)ccc3C)CC2)NC(=O)NC1c1ccc(Cl)cc1 (configuration not stated) | . | 2 | -2 | . | 1 | .
COc1ccc(Nc2nc(N)c(C(=O)c3ccc(F)cc3)s2)cc1 | -18% | 0 | 11 | -11% | 3 | .
